# Screening data from PubChem BioAssay.
# CCHFV vOTU inh: CCHFV vOTU protease inhibitors, primary screen, biochemical, Pep-AMC substrate, fluorescence | inhibition, % at 11.5 µM | hit rate 0.55% among 370,000 | AID 651958, 2012 | Crimean-Congo hemorrhagic fever virus L polyprotein viral ovarian tumor (vOTU) protease …; in the data active = inhibition above about 30%
# RecA splice inh: Mtb RecA intein splicing inhibitors, primary screen, biochemical, fluorescence, HTS | AID 2221, 2009 | hit rate 0.75% among 290,000 | cell-free RecA intein splicing | inhibition, % (no concentration beside the values); in the data active = inhibition above about 30%
# Target sequence (P9WHJ3 whole entry, looked up, canonical isoform): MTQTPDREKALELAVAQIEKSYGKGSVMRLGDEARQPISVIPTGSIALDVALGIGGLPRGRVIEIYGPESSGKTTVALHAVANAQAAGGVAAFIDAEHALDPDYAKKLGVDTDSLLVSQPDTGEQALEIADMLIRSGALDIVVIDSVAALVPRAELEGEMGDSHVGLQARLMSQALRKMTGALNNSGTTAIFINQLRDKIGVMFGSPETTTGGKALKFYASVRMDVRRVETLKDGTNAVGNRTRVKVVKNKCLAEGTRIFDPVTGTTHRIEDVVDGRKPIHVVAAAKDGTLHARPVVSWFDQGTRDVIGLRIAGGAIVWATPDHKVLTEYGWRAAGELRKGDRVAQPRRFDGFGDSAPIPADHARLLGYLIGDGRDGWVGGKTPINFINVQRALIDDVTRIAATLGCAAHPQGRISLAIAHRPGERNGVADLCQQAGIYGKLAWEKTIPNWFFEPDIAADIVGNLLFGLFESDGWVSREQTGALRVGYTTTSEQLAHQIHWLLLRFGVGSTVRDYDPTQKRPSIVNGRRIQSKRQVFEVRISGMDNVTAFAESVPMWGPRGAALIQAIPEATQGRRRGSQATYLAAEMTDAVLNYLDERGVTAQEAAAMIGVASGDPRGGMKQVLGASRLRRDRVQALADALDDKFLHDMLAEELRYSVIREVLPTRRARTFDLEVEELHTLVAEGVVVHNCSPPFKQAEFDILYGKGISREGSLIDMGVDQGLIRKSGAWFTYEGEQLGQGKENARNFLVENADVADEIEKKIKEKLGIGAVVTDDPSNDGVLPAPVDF
# GDH-TPI counter-1: GDH-TPI coupling enzyme inhibitors, primary screen, artefact control for M. tuberculosis FBA inhibitor project, biochemical, absorbance, full deck; AID 588335, 2011; hit rate 1.2% among 360,000; GDH-TPI coupled enzyme counterscreen, NADH absorbance; inhibition, % at 4.8 µM; in the data active = inhibition above about 30%
# FBA Mtb inh: Mtb FBA enzyme inhibitors, primary screen, biochemical, fluorescence, strain H37Rv. Fructose-bisphosphate aldolase (Mycobacterium tuberculosis (strain ATCC 25618 / H37Rv)), …. purified M. tuberculosis FBA, fluorescence read-out. inhibition, % at 1 µM. hit rate 2.3% among 360,000. AID 588726, 2011
# Mtb FBA confirm: M. tuberculosis aldolase blockers, biochemical, fluorescence, strain H37Rv, confirmation. shares compounds with FBA Mtb inh. purified M. tuberculosis FBA, fluorescence read-out. inhibition, % at 1 µM. hit rate 78% among 5,600. AID 651616, 2012
# GDH-TPI counter-2: GDH-TPI coupling enzyme inhibitors, artefact control for M. tuberculosis FBA inhibitor project, biochemical, fluorescence, high throughput; GDH-TPI coupled enzyme counterscreen; inhibition, % at 1 µM; hit rate 81% among 5,600; AID 652141, 2013; shares compounds with FBA Mtb inh; in the data active = inhibition above about 10%
# GDH-TPI DR: GDH-TPI coupling enzyme inhibitors, dose response, artefact control for M. tuberculosis FBA inhibitor project, biochemical, fluorescence, IC50 | shares compounds with FBA Mtb inh | GDH-TPI coupled enzyme assay, artifact counterscreen | IC50, µM | hit rate 79% among 170; call rule not given here
# A number is an active result; n = inactive; x = no result shown; + = active, no number. Hits are enriched below; roughly 4.2% of the tested compounds scored in any of these assays. Rule as the data show it, unless noted: active = inhibition above about 27%; inactive = the rest.
SMILES,CCHFV vOTU inh,RecA splice inh,GDH-TPI counter-1,FBA Mtb inh,Mtb FBA confirm,GDH-TPI counter-2,others
Cc1cccc(C(C)C)c1NC(=O)COC(=O)COc1ccc2c(C)cc(=O)oc2c1,n,n,n,30,n,n,
CC(C)OCCCn1c(=N)c(C(N)=S)cc2c(=O)n3ccccc3nc21,n,n,n,70.9,91.9,81.1,
COc1ccccc1NC(=O)C(C)OC(=O)CCCc1c[nH]c2ccccc12 (centres undefined),n,n,n,n,x,x,
COC(=O)C1=CN(Cc2ccc(OC)cc2)C=C(C(=O)OC)C1c1cc(OC)c(OC)c(OC)c1,x,n,n,48,88,64,
CN(Cc1cccc(F)c1)C(=O)c1ccc(S(=O)(=O)N2CCOCC2)cc1,n,x,n,n,x,x,
COc1cc([N+](=O)[O-])cc(/C=N/NC(=O)C(C)Nc2cccc3ccccc23)c1O (centres undefined),n,n,n,n,x,x,
COc1ccccc1C(=O)NC(=O)COC(=O)CCS(=O)(=O)c1ccc(C)cc1,n,n,n,n,x,x,
CCOC(=O)Nc1nnc(-c2ccc(OC)c(OC)c2)s1,n,n,n,62,72,58,
O=C(Nc1ccc(Cl)c(Cl)c1)c1cccc2c1-c1ccccc1C2=O,n,x,x,x,x,x,
CCCn1c(=N)c(S(=O)(=O)c2ccccc2)cc2c(=O)n3ccccc3nc21,n,n,n,n,x,x,
COc1ccc(/C=C2\Oc3cc(OCC(=O)N4CCC[C@H]4C(=O)O)ccc3C2=O)cc1OC,x,n,n,n,x,x,
Cc1cc(OC(C)C(=O)NCCCN2CCOCC2)c2c(C)c(C)c(=O)oc2c1 (centres undefined),n,n,n,64,168,181,
CCN(C(=O)c1cnc(NC(C)C)cc1C(F)(F)F)c1ccc(Cl)cc1Cl,n,n,n,50.6,85.2,62.1,
O=C(CCC(=O)N/N=C/c1ccco1)N/N=C/c1ccco1,n,n,n,29,76,64,
O=C(Nc1cccc2ccccc12)N1CC=CCC1,n,n,n,40.4,n,n,
CCN(CC)C(=O)C1=C(C)N(Cc2ccc(F)cc2)C(=O)C(CC(=O)NC(c2ccccc2)c2ccccc2)C1 (centres undefined),n,x,n,n,x,x,
CCCCCCSc1ccc([C@H]2N[C@@](CC(C)C)(C(=O)OC)[C@H]3C(=O)N(C)C(=O)[C@@H]23)cc1OC,n,n,n,n,x,x,
COc1ccc(C(C#N)N2CCC(c3ccccc3)=N2)cc1OC (centres undefined),n,n,n,n,x,x,
CCn1c(=N)c(S(=O)(=O)c2ccccc2)cc2c(=O)n3ccccc3nc21,n,n,n,n,x,x,
NC(Cc1ccc(Cl)cc1)c1csc(Nc2ccc(C(=O)NCCCO)cn2)n1 (centres undefined),n,x,n,n,x,x,
O=C1NC(c2ccc(Br)cc2)Nc2ccccc21 (centres undefined),n,n,n,42,102,95,
O=C1OC(C(Cl)(Cl)Cl)Nc2ccccc21 (centres undefined),n,x,x,40,+,+,
Cc1ccc(C(=O)COC(=O)CCN2C(=O)C3C4C=CC(C5CC45)C3C2=O)cc1 (centres undefined),n,n,n,n,x,x,
COc1ccc(-c2nc(C(=O)NCC3CCCO3)cc3c2[nH]c2ccccc23)cc1 (centres undefined),n,n,n,30,+,+,
CCOC(=O)c1ccccc1NC1CC(=O)N(c2ccccc2C)C1=O (centres undefined),n,n,n,102,135,139,
COc1ccc(-c2cc(C(=O)NCc3ccco3)c3ccccc3n2)cc1,n,n,n,28,x,+,
Cc1nc2oc3c(=O)[nH]cnc3c2c2c1COC(C)(C)C2,n,n,n,44,n,n,GDH-TPI DR=4.8
CCN1CCN(CCCNC(=O)c2ccc3c(c2)N(Cc2ccc(C)cc2)CCS3)CC1,x,n,n,76,131,102,
